From PubChem BioAssay (NCI) come the findings set out here.

About 83,000 compounds went through this panel and 20% of them were active in at least one assay; those are over-represented in the sample as a whole.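 Interpretation: 100, growth as untreated; towards 0, rising growth inhibition; 0, no net growth; 0 to -100, cell death. Compounds scoring below 10 were considered active.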 Unmarked numbers belong to inactive results. Active and inactive are the calls of the source.

Among the test systems are NCI-H23 lung; NCI-H226 lung; NCI-H322M lung; HOP-62 NSCLC; NCI-H460 lung; NCI-H522 lung; A549/ATCC NSCLC; 786-0 renal; COLO 205 colon; DU-145 prostate; K-562 leukemia; MALME-3M melanoma; MDA-MB-231 breast; RXF 393 renal; SF-268 CNS; SF-295 CNS; SF-539 CNS; UACC-257 melanoma; M14 melanoma.
What all share (experiment): NCI-60 one-dose screen, 48 h (100 = growth as untreated, 0 = no growth, -100 = all killed)
Details in all cases: 10 µM unless noted

Take `CC(C)C(C(=O)O)n1c(O)c(/C=C2/C=c3cc4c(cc3=NC2=O)OCO4)sc1=S` (configuration not stated): the growth was 98.4% in the experiment with NCI-H23 lung; 101% with NCI-H226 lung; 103% in the experiment with NCI-H322M lung; 115% with HOP-62 NSCLC; 114% in the experiment on NCI-H460 lung; 99.4% in the experiment on NCI-H522 lung. Further, the growth in the experiment with A549/ATCC NSCLC was 110%; in the experiment on 786-0 renal it was 105%; with COLO 205 colon, 115%; with DU-145 prostate, 115%; in the experiment with K-562 leukemia, 109%; with MALME-3M melanoma, 98.4%. For the same molecule, the growth in the experiment on MDA-MB-231 breast is 99.2%; with RXF 393 renal, 116%; with SF-268 CNS, 111%; in the experiment on SF-295 CNS, 102%; in the experiment with SF-539 CNS, 104%; with UACC-257 melanoma it was 107%. The growth in the experiment on M14 melanoma is 103%.
Regarding `Cn1cc(-c2cc(N)n3nc(-c4c[nH]c5ccccc45)cc3n2)c2cc(Br)cnc21`, the growth with NCI-H23 lung was -63.8% (active); in the experiment with NCI-H226 lung, -33.1% (active); in the experiment on NCI-H322M lung, -50.8% (active); with HOP-62 NSCLC, -51.2% (active); with NCI-H460 lung, -65.1% (active); in the experiment on NCI-H522 lung it was -75.4% (active). The growth with A549/ATCC NSCLC was -33% (active); with 786-0 renal it was -77% (active); in the experiment with COLO 205 colon, -89.3% (active); in the experiment on DU-145 prostate, 5.95% (active); in the experiment with K-562 leukemia, -23.9% (active); in the experiment with MALME-3M melanoma, -83.9% (active). Besides, the growth in the experiment with MDA-MB-231 breast was -83.4% (active); with RXF 393 renal, -76.3% (active); in the experiment with SF-268 CNS, 0.392% (active); with SF-295 CNS, -71.6% (active); in the experiment with SF-539 CNS, -93.5% (active); in the experiment with UACC-257 melanoma, -78.9% (active). Moreover, the growth in the experiment with M14 melanoma was -71% (active).
Regarding `COc1c(F)ccc(C(=O)Nc2ccc3nc(NC(=O)C4CCCN(S(=O)(=O)c5cccc(C(F)(F)F)c5)C4)sc3c2)c1F` (configuration not stated), the growth with NCI-H23 lung is 96.9%; in the experiment on NCI-H226 lung, 93.6%; with NCI-H322M lung it was 98.9%; in the experiment with HOP-62 NSCLC, 99%; with NCI-H460 lung, 79.4%; in the experiment on NCI-H522 lung it was 85.2%. The growth is 79.4% in the experiment on A549/ATCC NSCLC; 60.9% in the experiment with 786-0 renal; 84.6% in the experiment on COLO 205 colon; 91.1% in the experiment on DU-145 prostate; 62.3% in the experiment on K-562 leukemia; 94.7% in the experiment on MALME-3M melanoma. The growth in the experiment with MDA-MB-231 breast is 85%; with RXF 393 renal, -9.56% (active); in the experiment on SF-268 CNS, 65%; with SF-295 CNS, 79.8%; in the experiment with SF-539 CNS it was 70.1%; in the experiment with UACC-257 melanoma, 89.9%. In the experiment on M14 melanoma, the growth was 87.5%.
For the molecule `COc1ccc(-c2nc3cc(C)ccc3n2CC(=O)N=Nc2c(O)[nH]c3ccc(OC)cc23)cc1`, the growth is -65.1% (active) with NCI-H23 lung; -66.6% (active) with NCI-H226 lung; -4.47% (active) with NCI-H322M lung; -70.5% (active) with HOP-62 NSCLC; -48% (active) in the experiment on NCI-H460 lung; -40.9% (active) in the experiment on NCI-H522 lung. The growth is -49.7% (active) in the experiment with A549/ATCC NSCLC; -69.3% (active) with 786-0 renal; -68.2% (active) in the experiment with COLO 205 colon; 8.56% (active) in the experiment with DU-145 prostate; -28.5% (active) with K-562 leukemia; -94.6% (active) in the experiment on MALME-3M melanoma. Further, the growth was -76.3% (active) in the experiment with MDA-MB-231 breast; -82.9% (active) in the experiment with RXF 393 renal; -8.44% (active) with SF-268 CNS; -72.9% (active) with SF-295 CNS; -99% (active) in the experiment with SF-539 CNS; -78% (active) with UACC-257 melanoma. Besides, the growth in the experiment on M14 melanoma is -83.2% (active).
Turning to `Cc1cccc(-c2nc(Nc3cccc(S(N)(=O)=O)c3)c3ccccc3n2)c1`, the growth in the experiment with NCI-H23 lung is 39.6%; with NCI-H226 lung it was 54.3%; with NCI-H322M lung it was 52.2%; in the experiment on HOP-62 NSCLC, 80.2%; in the experiment with NCI-H460 lung, 37.6%; in the experiment with NCI-H522 lung, 4.87% (active). For the same molecule, the growth in the experiment with A549/ATCC NSCLC was 35.7%; in the experiment with 786-0 renal it was 5.75% (active); in the experiment with COLO 205 colon, 51.9%; in the experiment on DU-145 prostate it was 57.3%; with K-562 leukemia it was 10.2%; with MALME-3M melanoma, 75%. Further, the growth is -13.6% (active) with MDA-MB-231 breast; 29.2% in the experiment on RXF 393 renal; 46.2% with SF-268 CNS; 20.2% with SF-295 CNS; -9.93% (active) in the experiment with SF-539 CNS; 87% with UACC-257 melanoma. The growth in the experiment with M14 melanoma was 54%.
As for `Cc1nc(Nc2ccccn2)sc1C(=O)CC(SCC(=O)Nc1ccc(Cl)cc1)c1ccccc1F` (configuration not stated), the growth with NCI-H23 lung is -0.749% (active); in the experiment with NCI-H226 lung, 48%; in the experiment with NCI-H322M lung, 19.6%; in the experiment on HOP-62 NSCLC, 10.1%; in the experiment with NCI-H460 lung, 6.78% (active); in the experiment with NCI-H522 lung, -12.8% (active). Moreover, the growth was 6.38% (active) in the experiment on A549/ATCC NSCLC; 10.9% in the experiment on 786-0 renal; -49.7% (active) in the experiment with COLO 205 colon; -35.3% (active) in the experiment with DU-145 prostate; 11.8% in the experiment on K-562 leukemia; 27.5% with MALME-3M melanoma. Also, the growth in the experiment on MDA-MB-231 breast is -40.1% (active); in the experiment on RXF 393 renal, 1.73% (active); with SF-268 CNS it was 22.4%; with SF-295 CNS it was 2% (active); in the experiment with SF-539 CNS it was -58.4% (active); with UACC-257 melanoma, 36.9%. Further, the growth in the experiment on M14 melanoma was 1.45% (active).
Regarding `O=C(C1=CNC(=S)NC1c1ccc(O)cc1)c1cc2ccccc2oc1=O` (configuration not stated), the growth with NCI-H23 lung is 102%; in the experiment on NCI-H226 lung, 95.7%; in the experiment on NCI-H322M lung it was 106%; with HOP-62 NSCLC, 91.4%; with NCI-H460 lung, 108%; with NCI-H522 lung it was 90%. Further, the growth in the experiment with A549/ATCC NSCLC was 101%; with 786-0 renal it was 109%; with COLO 205 colon, 102%; in the experiment with DU-145 prostate, 110%; with K-562 leukemia, 90.9%; with MALME-3M melanoma, 108%. Moreover, the growth in the experiment with MDA-MB-231 breast was 105%; in the experiment with RXF 393 renal, 109%; in the experiment on SF-268 CNS, 97.5%; with SF-295 CNS it was 98.8%; in the experiment on SF-539 CNS, 91.9%; with UACC-257 melanoma, 107%. In addition, the growth with M14 melanoma was 96.4%.
For `CCS(=O)(=O)N1CCCC(C(=O)Nc2nc3ccc(NC(=O)c4ccc(F)c(OC)c4F)cc3s2)C1` (configuration not stated), the growth in the experiment with NCI-H23 lung was 47.5%; in the experiment on NCI-H226 lung, 48%; in the experiment with NCI-H322M lung it was 82.3%; in the experiment with HOP-62 NSCLC it was 80.6%; in the experiment on NCI-H460 lung, 62.5%; in the experiment on NCI-H522 lung, 52%. Besides, the growth in the experiment with A549/ATCC NSCLC was 77.4%; in the experiment on 786-0 renal, 58.1%; in the experiment on COLO 205 colon it was 54.3%; in the experiment on DU-145 prostate, 77.2%; with K-562 leukemia, 38.6%; with MALME-3M melanoma, 67.9%. The growth with MDA-MB-231 breast was 81.7%; in the experiment with RXF 393 renal it was 26.9%; in the experiment on SF-268 CNS, 68.5%; in the experiment with SF-295 CNS, 48.8%; with SF-539 CNS, 57.6%; in the experiment on UACC-257 melanoma it was 37.4%. Also, in the experiment on M14 melanoma, the growth is 78.5%.
